Test [1] can be described thus: qHTS to identify inhibitors of the type 1 interferon - major histocompatibility complex class I in skeletal muscle: primary screen against the NCATS Pharmaceutical Collection (AID 1347407).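 Also: luminescence of HiBiT knocked into endogenous HLA-B as interferon-induced MHC class I level.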 The procedure, abridged: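 HLA-B HiBiT myoblasts, dexamethasone-free growth medium + 4 ng/ml IFN-b; compounds pinned 1 h after seeding, […] from 46 uM; 24 h, 37 C, 5% CO2; lytic HiBiT detection, 10 min RT, luminescence.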
In general terms: Quantitative high-throughput screening tests each substance at several concentrations.

Test [2] has as its target Protein phosphatase 1D (Homo sapiens) (UniProt O15297). Nature of the test: RapidFire Mass Spectrometry qHTS Assay for Modulators of WT P53-Induced Phosphatase 1 (WIP1) (AID 1347424). Also: series mostly up to about 63 µM. An outline of the steps:
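RapidFire MS readout of dephosphorylated VEPPL-S-QETFS product, with 1 uM isotope-labelled peptide standard. Reaction: 10 nM WIP1, 2 uM phosphopeptide substrate, 5 min, room temperature, after 1 h compound preincubation; stopped with 0.5% formic acid.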

The target is the same in test [3]. Nature of the test: Rhodamine-PBP qHTS Assay for Modulators of WT P53-Induced Phosphatase 1 (WIP1) (AID 1347425). An outline of the steps:
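The read-out is the change in Rhodamine-PBP fluorescence (f1 - f0, ex 525/em 598 nm) as Pi is released, read each minute for 11 min. Final reaction: 5 nM WIP1, 10 uM phosphopeptide VEPPL-pS-QETFS, 10 uM Rh-PBP, 50 mM Tris-HCl pH 7.5, 30 mM MgCl2. Compound was preincubated with enzyme for 1 hour at room temperature.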

Test [4] is described as follows: Primary qHTS for inhibitors of La Crosse Virus (LACV) - induced cell death in SH-SY5Y cells (AID 1508616).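 Also: top concentration of the series differs between compounds; higher means more rescue of cells from virus-induced death.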 An outline of the steps:
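Cytopathicity rescue screen: compounds pinned onto SH-SY5Y cells, which are then infected with LACV (MOI 0.01) and held 6 days at 37C. Percent activity is scaled between infected DMSO control and uninfected DMSO control.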

Test [5] concerns the target Calcium and integrin-binding protein 1 (Homo sapiens) (UniProt Q99828). The test is described as follows: Primary qHTS for Identification of Calcium Integrin Binding Protein 1 (CIB1) Competitor (AID 1508620).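 Also: GST tagged CIB1 binding a fluorescein labelled alphaIIb integrin peptide tracer; top concentration of the series differs between compounds.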 An outline of the steps:
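Fluorescence polarization competition: GST-tagged CIB1 (1 uM final) preincubated with compound 15 min at room temperature, then FITC-labelled alphaIIb peptide (100 nM final) added. After 15 min at room temperature, polarization read at Ex 480/Em 540.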

A short description of test [6]: Primary qHTS for small molecule stabilizers of the endoplasmic reticulum resident proteome: Secreted ER Calcium Modulated Protein (SERCaMP) assay (AID 1508630). The procedure, abridged:
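The SH-SY5Y reporter protocol was run at 3 concentrations up to 38.3 uM (primary) or 11 concentrations (follow-up): 16 h compound, 100 nM thapsigargin for 4 h, then extracellular luciferase luminescence.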

A short description of test [7]: A High-Content qHTS Against Drug Library for the Identification of Small Molecules that Inhibit DYT1 Early Onset Primary Dystonia-Associated Cell Pathology (AID 1645839; calls by dose curve; also: series mostly up to about 46 µM). An outline of the steps: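 Cells were seeded and left for 24 h, then dosed with compound alongside tetracycline induction of mutant EGFP-TorsinA. They were incubated for 48 h, fixed in 4% paraformaldehyde, permeabilized and imaged for mislocalization (%pathology) and cell count.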

Test [8] concerns the target Cytochrome P450 2D6 (Homo sapiens) (UniProt P10635). Nature of the test: Cytochrome P450 family 2 subfamily D member 6 (CYP2D6) small molecule antagonists: luciferase biochemical (cell-free) qHTS assay (AID 1645840; active = well fitted curve in the direction sought with a large enough effect in the repeat runs; an effect the other way counts as inactive or inconclusive; also: nearly all actives have a fitted effect of over 55% in size; also: potency is read from the fitted curve at half-maximal effect). The procedure, abridged:
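P450-Glo CYP2D6 system: proluciferin substrate converted by enzyme to luciferin, read by luminescence proportional to activity. Enzyme-substrate mix with compound 10 min at room temperature, then NADPH regeneration 1 h before detection reagent.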

For test [9], the target named is Cytochrome P450 2C9 (Homo sapiens) (UniProt P11712). Nature of the test: Cytochrome P450 family 2 subfamily C member 9 (CYP2C9) small molecule antagonists: luciferase biochemical (cell-free) qHTS assay (AID 1645842; active = well fitted curve in the direction sought with a large enough effect in the repeat runs; an effect the other way counts as inactive or inconclusive; also: nearly all actives have a fitted effect of over 55% in size; also: potency is read from the fitted curve at half-maximal effect). An outline of the steps:
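P450-Glo CYP2C9 system: proluciferin substrate with enzyme in mix containing 0.4% BSA, 10 min at room temperature, then NADPH regeneration solution added and incubated 1 h at 37C. Detection reagent stopped reaction; luminescence read after 20 min as RLU.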

Test [10] can be described thus: Primary qHTS for inhibitors of nuclear receptor binding SET domain protein 2 (NSD2) in an isogenic RCH-ACV NSD2 p.E1099K mutant (9B) (AID 1645876). Also: nearly all actives have a fitted effect of over 70% in size.
A short description of test [11]: Primary qHTS for inhibitors of nuclear receptor binding SET domain protein 2 (NSD2) in an RCH-ACV wild type WT cells (2C) (AID 1645877). Also: nearly all actives have a fitted effect of over 70% in size.

Structures are written as SMILES. Inconclusive results are not listed. Values without a mark were called inactive. Activity calls are given as the source filed them. Unless noted, calls follow the shape of the dose curve; as a rule, active = well fitted curve in the direction sought with a large enough effect; inconclusive = small, poorly fitted or top-dose-only effect, or another doubt; inactive = no such curve, though single readings can be large; an effect the other way counts as inactive or inconclusive.

Chain of Protein phosphatase 1D (Homo sapiens) (O15297 whole entry, looked up): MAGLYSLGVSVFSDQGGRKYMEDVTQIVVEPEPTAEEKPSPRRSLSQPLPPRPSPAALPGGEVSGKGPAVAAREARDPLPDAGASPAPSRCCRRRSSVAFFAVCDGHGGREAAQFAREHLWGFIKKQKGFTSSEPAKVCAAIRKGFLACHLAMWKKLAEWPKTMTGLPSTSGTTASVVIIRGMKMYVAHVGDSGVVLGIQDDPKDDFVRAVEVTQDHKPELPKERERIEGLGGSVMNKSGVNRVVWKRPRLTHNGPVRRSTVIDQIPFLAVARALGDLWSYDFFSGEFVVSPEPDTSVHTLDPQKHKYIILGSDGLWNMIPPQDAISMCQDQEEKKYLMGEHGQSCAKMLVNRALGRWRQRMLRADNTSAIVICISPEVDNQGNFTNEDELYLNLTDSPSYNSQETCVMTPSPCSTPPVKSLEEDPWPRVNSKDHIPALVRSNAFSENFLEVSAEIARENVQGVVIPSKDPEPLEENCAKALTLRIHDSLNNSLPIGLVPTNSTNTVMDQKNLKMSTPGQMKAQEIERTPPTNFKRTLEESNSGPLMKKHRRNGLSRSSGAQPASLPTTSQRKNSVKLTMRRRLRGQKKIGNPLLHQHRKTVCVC
Chain of Calcium and integrin-binding protein 1 (Homo sapiens) (Q99828 whole entry, looked up): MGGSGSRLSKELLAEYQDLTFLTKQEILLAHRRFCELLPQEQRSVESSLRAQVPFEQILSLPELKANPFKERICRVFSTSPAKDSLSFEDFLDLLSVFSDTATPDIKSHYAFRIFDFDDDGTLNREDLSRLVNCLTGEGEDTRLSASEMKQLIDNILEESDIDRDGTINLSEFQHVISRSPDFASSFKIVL
Chain of Cytochrome P450 2C9 (Homo sapiens) (P11712 whole entry, looked up): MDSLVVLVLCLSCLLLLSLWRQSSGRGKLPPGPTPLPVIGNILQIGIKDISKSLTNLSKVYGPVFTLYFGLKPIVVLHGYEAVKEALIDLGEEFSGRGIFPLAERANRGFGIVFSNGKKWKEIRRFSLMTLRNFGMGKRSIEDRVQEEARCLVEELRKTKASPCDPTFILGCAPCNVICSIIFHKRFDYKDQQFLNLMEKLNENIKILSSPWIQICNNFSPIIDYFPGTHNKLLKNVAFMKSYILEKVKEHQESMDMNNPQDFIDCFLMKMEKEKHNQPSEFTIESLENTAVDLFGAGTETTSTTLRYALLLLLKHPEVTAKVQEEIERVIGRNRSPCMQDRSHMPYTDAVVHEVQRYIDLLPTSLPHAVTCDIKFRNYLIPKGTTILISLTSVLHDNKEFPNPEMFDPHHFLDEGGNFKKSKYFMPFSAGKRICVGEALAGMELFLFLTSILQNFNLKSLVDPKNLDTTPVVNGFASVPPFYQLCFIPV
Chain of Cytochrome P450 2D6 (Homo sapiens) (P10635 whole entry, looked up): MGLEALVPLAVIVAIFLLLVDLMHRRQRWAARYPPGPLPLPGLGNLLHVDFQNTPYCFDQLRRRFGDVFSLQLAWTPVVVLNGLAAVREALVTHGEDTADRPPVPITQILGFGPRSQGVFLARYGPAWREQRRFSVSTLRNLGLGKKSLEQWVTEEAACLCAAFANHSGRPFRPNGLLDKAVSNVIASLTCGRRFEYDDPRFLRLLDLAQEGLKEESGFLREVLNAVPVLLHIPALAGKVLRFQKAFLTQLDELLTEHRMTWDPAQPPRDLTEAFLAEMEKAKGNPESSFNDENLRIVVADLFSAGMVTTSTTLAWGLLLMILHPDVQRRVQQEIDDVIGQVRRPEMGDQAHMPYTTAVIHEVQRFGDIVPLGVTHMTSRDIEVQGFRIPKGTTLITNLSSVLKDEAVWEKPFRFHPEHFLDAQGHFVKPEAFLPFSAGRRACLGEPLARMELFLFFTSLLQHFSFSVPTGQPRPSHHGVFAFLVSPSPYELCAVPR

Regarding `CC(C)CCCC(C)CCCC(C)CCCCC(C)CCCC(C)CCCC(C)C` (stereo not given), the compound was classed as inactive in test [1], in test [2], in test [3], in test [4], in [5] and in test [6]. Further, the Potency result in test [7], in [8], in test [9], in test [10] and in test [11] was “inactive” throughout.

With `COc1cc(O)cc(O)c1`, the compound was called inactive in [1], in test [2], in test [3], in test [4], in [5] and in test [6]. In addition, the Potency result in [7], in test [8], in test [9] and in test [10] was “inactive” each time.

With `Cc1cc(C)nc(NS(=O)(=O)c2ccc(N)cc2)n1`, the compound was classed as inactive in [1], in [2], in test [3], in test [4], in test [5] and in test [6]. For the same compound, the Potency entry in [7], in test [8], in [9], in test [10] and in [11] was “inactive” throughout.

In the case of `CC(=O)OC[C@H]1O[C@@](COC(C)=O)(O[C@H]2O[C@H](COC(C)=O)[C@@H](OC(C)=O)[C@H](OC(C)=O)[C@H]2OC(C)=O)[C@@H](OC(C)=O)[C@@H]1OC(C)=O`, the outcome in [1], in test [2], in test [3], in test [4], in [5] and in [6] was inactive. Further, the Potency result in test [7], in [8], in test [10] and in [11] was “inactive” throughout.

In the case of `C[N+](C)(C)CC[N+]1(C)Cc2c(Cl)c(Cl)c(Cl)c(Cl)c2C1`, the compound was called inactive in [1], in [2], in test [3], in test [4], in test [5] and in test [6]. For the same compound, the Potency entry in test [7], in [9], in [10] and in test [11] was “inactive” in each case. The Potency in [8] is 1.95 µM (active).

Consider `Cc1ccc(S(=O)(=O)NC(=O)NC2CCCCCCC2)cc1`, for which the call in [1], in test [2], in test [3], in [4], in test [5] and in test [6] was inactive. The Potency entry in test [7], in [8], in test [10] and in [11] was “inactive” throughout. Moreover, the Potency in test [9] was 17.4 µM (active).

Turning to `Cc1ccc(S(=O)(=O)NC(=O)NC2CCCCC2)cc1`, the compound was called inactive in [1], in test [2], in [3], in test [4], in test [5] and in [6]. The Potency entry in test [7], in [8] and in test [10] was “inactive” each time.

Consider `CNCc1ccccc1`, for which the call in test [1], in test [2], in test [3], in test [4], in test [5] and in [6] was inactive. For the same compound, the Potency result in test [7], in test [9], in test [10] and in test [11] was “inactive” throughout. In addition, the Potency in test [8] was 11 µM (active).

On to `CC(C)(C)NCC(O)COc1cccc2c1CCC(=O)N2` (stereo not given), for which the call in test [1], in test [2], in test [3], in test [4], in [5] and in test [6] was inactive. Moreover, the Potency entry in [7], in test [8], in test [9], in test [10] and in test [11] was “inactive” in each case.

Regarding `CCN(CC)CCOC(=O)C(c1ccccc1)c1ccccc1`, the result in test [1], in test [2], in test [3], in test [4], in [5] and in test [6] was inactive. Moreover, the Potency entry in test [7], in test [10] and in test [11] was “inactive” in each case. In addition, the Potency in test [8] was 1.95 µM (active).

Regarding `CC1CC(OC(=O)c2ccccc2O)CC(C)(C)C1` (stereo not given), the compound was called inactive in test [1], in test [2], in test [3], in test [4], in test [5] and in test [6]. Besides, the Potency result in test [7], in test [9], in test [10] and in test [11] was “inactive” throughout.
